PubChem BioAssay (EPA / NIEHS)
Inconclusive results are not listed. The source made the active and inactive calls. Rule for the calls: active = hit-call score of the fitted dose curve at least 0.9, where 1 is the maximum; inconclusive = response in the unintended direction; inactive = score below 0.9.

Each compound was assayed against Retinoic acid receptor RXR-alpha (Homo sapiens) (UniProt P19793) (assay: ATG_RXRa_TRANS: Attagene TRANS-FACTORIAL HepG2 Assay for human Retinoid X Receptor alpha (RXRa) (AID 2283012)).
Experimental: ATG_TRANS is a cell-based, multiplexed-readout assay that uses HepG2, a human liver cell line, with measurements taken at 24 hours after chemical dosing in a 24-well plate.ATG_RXRa_TRANS is one of 30 assay component(s) measured or calculated from the ATG_TRANS assay. It is designed to make measurements of mRNA induction, a form of inducible reporter, as detected with fluorescence intensity signals by Reverse transcription polymerase chain reaction (RT-PCR) and Capillary electrophoresis technology.Data from the assay component ATG_RXRa_TRANS was analyzed into 1 assay endpoint. This assay endpoint, ATG_RXRa_TRANS, was analyzed in the positive analysis fitting direction relative to DMSO as the negative control and baseline of activity. Using a type of inducible reporter, measures of mRNA for gain-of-signal activity can be used to understand the reporter gene at the transcription factor-level as they relate to the gene RXRA. Furthermore, this assay endpoint can be referred to as a primary readout, because this assay has produced multiple assay endpoints where this one serves a reporter gene function. To generalize the intended target to other relatable targets, this assay endpoint is annotated to the nuclear receptor intended target family, where the subfamily is non-steroidal.
Human liver HepG2 cells are transiently transfected with multiple reporter transcription units (MRTUs) in 6-well plates using FuGene 6 reagent (Roche; 3 ml FuGene/1 mg DNA). The MRTU constructs are regulated by a cis-regulating element (promoter). […] A major difference between the CIS and TRANS system is that in CIS activities of endogenous TFs are measured, whereas the TRANS assay evaluates changes in activities of exogenous, chimeric NR-Gal4 proteins. […] At the end of 24 hour incubation, total RNA was isolated using TriZol reagent (Invitrogen). The isolated RNA is then reverse-transcribed using oligo(dT) primer and Mo-MLV reverse transcriptase (Invitrogen) with DNAse I (Ambion) treatment for 30 min. The one-tenth of the produced cDNA was amplified by PCR using Taq DNA polymerase (Invitrogen) and two reporter sequence-specific primers. The PCR products were fluorescently labeled by primer extension with 6-arboxyfluorescein (6-FAM) 5'-labeled reporter sequence-specific primer (2 min at 95 C, 20 s at 68 C and 10 min at 72 C) and these products were digested with 5U of HpaI (New England Biolabs) for 2h at 37 C. The fragments were purified using Qiaquick PCR columns (Qiagen), analyzed on an ABI 3130xL genetic analyzer (Applied Biosystems) with peak positions identified by using a set of X-rhodamine (ROX)-labeled MapMarker1000 molecular weight standards (BioVentures). The raw capillary electrophoresis data was processed using Attagraph software (Attagene).

Retinoic acid receptor RXR-alpha (Homo sapiens), sequence (P19793 whole entry, looked up): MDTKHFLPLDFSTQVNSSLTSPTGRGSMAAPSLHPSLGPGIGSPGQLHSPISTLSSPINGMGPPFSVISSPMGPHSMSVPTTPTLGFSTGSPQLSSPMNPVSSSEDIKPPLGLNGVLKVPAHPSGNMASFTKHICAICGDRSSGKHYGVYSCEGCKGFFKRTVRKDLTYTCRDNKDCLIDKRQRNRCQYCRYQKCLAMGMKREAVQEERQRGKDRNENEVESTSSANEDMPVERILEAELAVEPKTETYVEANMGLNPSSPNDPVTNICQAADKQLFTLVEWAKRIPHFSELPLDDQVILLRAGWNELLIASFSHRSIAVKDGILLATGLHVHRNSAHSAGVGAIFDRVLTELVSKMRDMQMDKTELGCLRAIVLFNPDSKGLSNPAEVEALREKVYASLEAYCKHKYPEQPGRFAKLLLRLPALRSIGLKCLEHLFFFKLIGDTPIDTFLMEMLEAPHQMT

Structure (SMILES)	outcome
N=C1C=CC(=C(c2ccc(N)cc2)c2ccc(N)cc2)C=C1	inactive
Cc1cc(C)c(C=O)c(C)c1	inactive
O=C1c2ccccc2C(=O)c2cc(S(=O)(=O)O)ccc21	inactive
C=CCCCCCCCCC=O	inactive
CCCCCCCC(=O)OCC	inactive
CN(C)c1ccc2nc3ccc(=[N+](C)C)cc-3sc2c1	inactive
COc1ccc(C(=O)/C(Br)=C\C(=O)O)cc1	inactive
CC1=C(O)C(=O)C(C)O1 (stereo not given)	inactive
O=C(O)c1cc(O)c2ccccc2c1O	inactive
CCCCC(C=O)CC (stereo not given)	inactive
CCOC(=O)C1=NOC(c2ccccc2)(c2ccccc2)C1	inactive
Cc1c[nH]c(=O)[nH]c1=O	inactive
Nc1nc(N)nc(-c2ccccc2)n1	inactive
O=C(Cl)c1c(Cl)c(Cl)c(C(=O)Cl)c(Cl)c1Cl	inactive
Nc1cccc(N)n1	inactive
Oc1ccc(/C=C/c2cc(O)cc(O)c2)cc1	inactive
CC(=O)/C=C/C1C(C)=CCCC1(C)C (stereo not given)	inactive
CCC(C)(O)CCCC(C)C (stereo not given)	inactive
CCCSSCCC	inactive
CC/C=C\C/C=C\C/C=C\CCCCCCCC(=O)OC	inactive

Structure (SMILES)	outcome
Cc1noc(NS(=O)(=O)c2ccc(N)cc2)c1C	inactive
CCc1cccc(C)c1N	inactive
OCCCc1ccccc1	inactive
Cc1ccc2c(c1)CCCN2	inactive
Cc1ccc(C)c(OCCCC(C)(C)C(=O)O)c1	inactive
COc1cc(O)c(C(=O)c2ccccc2)cc1S(=O)(=O)O	inactive
CC(C)OC(=O)c1ccccc1	inactive
CCNc1nc(NC(C)(C)C)nc(OC)n1	inactive
CCCCC/C=C\C/C=C\CCCCCCCC(=O)O	inactive
CC1(C)CC(O)CC(C)(C)N1[O]	inactive
c1ccc2cnccc2c1	inactive
CC(CC(C)C)=NO	inactive
CC(=O)OCC=C(C)C	inactive
CCC(C)C(=O)OCCc1ccccc1 (stereo not given)	inactive
CCN1CCCC1=O	inactive
CC1(C)C(=O)N(CO)C(=O)N1CO	inactive
COc1ccc(C(=O)c2ccccc2)c(O)c1	inactive
COC(C=C(C)CCC=C(C)C)OC	inactive
Clc1cccnc1	inactive
N#Cc1ccc(C2CCCc3cncn32)cc1 (stereo not given)	inactive
